The nature of test [1]: ATG_XTT_Cytotoxicity: Cytotoxicity Assessment in the Attagene TRANS-FACTORIAL HepG2 Assay (AID 2283584).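 On AC50: cells exposed to compound for 24 h before reading; active means loss of viability signal versus DMSO baseline.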 In outline: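 XTT readout of cell number in transfected HepG2 cells, 24 h post-dosing; DMSO serves as negative control and baseline, with activity taken as loss of viability signal.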
Test [2] can be described thus: TOX21_p53_BLA_p2_viability: Viability Assessment in the Tox21 HCT-116 p53 Agonism Beta-lactamase Assay, Phase 2 (AID 2283591).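 Further: compound exposure lasted 16 h at 37 °C; actives lower the ATP signal meaning cytotoxicity.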 The essentials: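 Cytotoxicity readout: CellTiter-Glo ATP luminescence, 30 min at room temperature, after the beta-lactamase read. Cells were HCT116 exposed 16 h at 37C to compounds pin-transferred at 217-fold dilution from DMSO stocks.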
Test [3] has as its target Cellular tumor antigen p53 (Homo sapiens) (UniProt P04637). In words: TOX21_p53_BLA_p2_ratio: Tox21 HCT-116 p53 Agonism Beta-lactamase Assay, Ratio, Phase 2 (AID 2283592). In outline: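 In this cell-based reporter format, HCT116 cells were dosed with chemicals delivered from DMSO by 217-fold dilution and incubated 16 h at 37C. Emission at 460 and 530 nm after 2 h CCF4-AM loading provided the ratio, fitted upward versus DMSO.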

The nature of test [4]: TOX21_p53_BLA_p3_viability: Viability Assessment in the Tox21 HCT-116 p53 Agonism Beta-lactamase Assay, Phase 3 (AID 2283593).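 Further: cells exposed to compound for 16 h before reading.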 In outline:
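Cellular ATP was quantified by CellTiter-Glo luminescence, read after 30 min at room temperature. Beforehand, HCT116 cells (4000/well) received compound 5 h post-seeding, 217-fold diluted from DMSO, then incubated 16 h at 37C.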

In test [5] the target is Cellular tumor antigen p53 (Homo sapiens) (UniProt P04637). In words: TOX21_p53_BLA_p3_ratio: Tox21 HCT-116 p53 Agonism Beta-lactamase Assay, Ratio, Phase 3 (AID 2283596). The essentials: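 HCT116 p53-bla cells (4000/well) given compound in DMSO (217-fold dilution) after 5 h, incubated 16 h at 37C. CCF4-AM substrate 2 h at room temperature; 460/530 nm emission ratio, gain fitted against DMSO.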

A short description of test [6]: TOX21_p53_BLA_p4_viability: Viability Assessment in the Tox21 HCT-116 p53 Agonism Beta-lactamase Assay, Phase 4 (AID 2283597).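 Further: hits lower the luminescence signal meaning cytotoxicity.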 The essentials:
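We seeded HCT116 p53 reporter cells at 4000/well and waited 5 h. We then added compounds in DMSO at a 217-fold dilution and incubated for 16 h. Viability was read as CellTiter-Glo luminescence after 30 min at RT.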

Test [7] addresses Cellular tumor antigen p53 (Homo sapiens) (UniProt P04637). Description: TOX21_p53_BLA_p5_ratio: Tox21 HCT-116 p53 Agonism Beta-lactamase Assay, Ratio, Phase 5 (AID 2283599). The essentials:
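Beta-lactamase reporter ratio (blue 460 nm over green 530 nm, 405 nm excitation) after 2 h CCF4-AM loading, in HCT-116 cells exposed 16 h at 37 C to compounds pinned at 217-fold dilution. Increases relative to DMSO baseline scored.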

The nature of test [8]: TOX21_p53_BLA_p5_viability: Viability Assessment in the Tox21 HCT-116 p53 Agonism Beta-lactamase Assay, Phase 5 (AID 2283600). In outline: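 Compounds, pinned from DMSO at 217-fold dilution, were left on the cells for 16 h. The viability endpoint was ATP content measured by CellTiter-Glo luminescence, where falling signal reflects cytotoxicity.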
Test [9] concerns the target Cellular tumor antigen p53 (Homo sapiens) (UniProt P04637). Description: TOX21_p53_BLA_p4_ratio: Tox21 HCT-116 p53 Agonism Beta-lactamase Assay, Ratio, Phase 4 (AID 2283601). In outline: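 Signal is the blue/green (460nm/530nm) ratio of cleaved versus uncleaved CCF4-AM substrate, read after 2 h substrate loading. Cells were HCT116 carrying the p53-responsive beta-lactamase reporter, dosed 16 h at 37C, 5% CO2; CellTiter-Glo measured in parallel.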

The nature of test [10]: Tanguay_ZF_120hpf_MORT_legacy: (Legacy) Oregon State University Tanguay Lab 120 Hour Post-fertilization zebrafish Assay for Mortality (AID 2283633).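 On AC50: fitted as increase in binary mortality versus DMSO negative control.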 In outline:
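Brightfield scoring of embryo death (binary) at 24 and 120 hpf; static exposure 6–120 hpf, 28C, sealed and foil-covered. Pronase-dechorionated 5D wild-type larvae, single embryo per well. DMSO 0.64% v/v; trimethyltin chloride 5uM positive control.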

Test [11] in a line: Tanguay_ZF_120hpf_YSE_legacy: (Legacy) Oregon State University Tanguay Lab 120 Hour Post-fertilization zebrafish Assay for Yolk Sac Edema (AID 2283634).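 On AC50: actives raise the incidence of yolk sac edema above the DMSO baseline.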 The essentials: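 Binary brightfield scoring of yolk sac edema at 120 hpf; DMSO baseline, gain-of-signal fitting. Dechorionated 5D larvae, one per well, static exposure 6–120 hpf, 28C, 0.64% DMSO. Dead embryos not scored.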

The nature of test [12]: Tanguay_ZF_120hpf_AXIS_legacy: (Legacy) Oregon State University Tanguay Lab 120 Hour Post-fertilization zebrafish Assay for Body Axis Malformation (AID 2283635).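 On AC50: potency for an increased fraction of larvae scored with body axis malformation.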 In outline:
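Embryos: 5D wild-type, pronase-dechorionated 4 hpf; static exposure 6–120 hpf, 28C, sealed, dark, 1 embryo/well, 0.64% DMSO. 120 hpf axis malformation scored present/absent; dead embryos excluded. Analysed as gain of signal vs DMSO.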

Test [13] in a line: Tanguay_ZF_120hpf_EYE_legacy: (Legacy) Oregon State University Tanguay Lab 120 Hour Post-fertilization zebrafish Assay for Eye Malformation (AID 2283636). The essentials:
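Read-out is binary presence or absence of eye malformation, scored by brightfield microscopy at 120 hpf. Single larvae were exposed from 6 hpf in embryo medium containing 0.64% DMSO, with DMSO as baseline.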

Test [14] is described as follows: Tanguay_ZF_120hpf_SNOU_legacy: (Legacy) Oregon State University Tanguay Lab 120 Hour Post-fertilization zebrafish Assay for Snout Malformation (AID 2283637). The essentials:
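Snout malformation read as a yes/no call on brightfield images of 120 hpf larvae (Tropical 5D strain). Static exposure began at 6 hpf on dechorionated embryos in 0.64% DMSO, with gain of signal analysed versus DMSO controls.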

The nature of test [15]: Tanguay_ZF_120hpf_JAW_legacy: (Legacy) Oregon State University Tanguay Lab 120 Hour Post-fertilization zebrafish Assay for Jaw Malformation (AID 2283638).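 On AC50: active means more embryos with jaw malformation than DMSO controls.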 The essentials: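 Binary jaw-malformation calls at 120 hpf by brightfield imaging; DMSO (0.64% v/v) = baseline. Embryos: 5D wild-type, pronase-dechorionated, one per well from 6 hpf, static exposure, 28C, sealed, dark.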

Test [16] in a line: Tanguay_ZF_120hpf_OTIC_legacy: (Legacy) Oregon State University Tanguay Lab 120 Hour Post-fertilization zebrafish Assay for Otic Vesicle Malformation (AID 2283639). In outline:
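Tropical 5D wild-type zebrafish embryos were exposed statically in sealed, foil-covered plates at 28C until 120 hpf, with 0.64% (vol/vol) DMSO final. Otic vesicle malformation was scored present/absent by brightfield microscopy, with DMSO as baseline.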

Test [17] is described as follows: Tanguay_ZF_120hpf_SOMI_legacy: (Legacy) Oregon State University Tanguay Lab 120 Hour Post-fertilization zebrafish Assay for Somite Malformation (AID 2283647). The essentials:
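Binary brightfield scoring of somite defects at 120 hpf in 5D wild-type larvae; one dechorionated embryo per well, static exposure from 6 hpf, 28C, sealed and dark. Final DMSO 0.64%; trimethyltin chloride 5uM positive control.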

Test [18] is described as follows: Tanguay_ZF_120hpf_CFIN_legacy: (Legacy) Oregon State University Tanguay Lab 120 Hour Post-fertilization zebrafish Assay for Caudal Fin Malformation (AID 2283649). In outline: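 Dechorionated 5D wild-type zebrafish, static exposure 6–120 hpf, 28C, sealed and dark, 0.64% v/v DMSO final. Binary fin-malformation call at 120 hpf, brightfield; gain of signal vs DMSO baseline.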

Values joined by “and” are separate entries in the source; they are usually repeats but may differ in a detail not shown here. Equal values may be shown once. Records with an inconclusive call do not appear. The source holds several records for some structures; these can differ, active in one and inactive in another. Active and inactive are the calls of the source. How the source made its calls: active means hit-call score of the fitted dose curve at least 0.9, where 1 is the maximum; inconclusive means response in the unintended direction; inactive means score below 0.9.

Chain of Cellular tumor antigen p53 (Homo sapiens) (P04637 whole entry, looked up): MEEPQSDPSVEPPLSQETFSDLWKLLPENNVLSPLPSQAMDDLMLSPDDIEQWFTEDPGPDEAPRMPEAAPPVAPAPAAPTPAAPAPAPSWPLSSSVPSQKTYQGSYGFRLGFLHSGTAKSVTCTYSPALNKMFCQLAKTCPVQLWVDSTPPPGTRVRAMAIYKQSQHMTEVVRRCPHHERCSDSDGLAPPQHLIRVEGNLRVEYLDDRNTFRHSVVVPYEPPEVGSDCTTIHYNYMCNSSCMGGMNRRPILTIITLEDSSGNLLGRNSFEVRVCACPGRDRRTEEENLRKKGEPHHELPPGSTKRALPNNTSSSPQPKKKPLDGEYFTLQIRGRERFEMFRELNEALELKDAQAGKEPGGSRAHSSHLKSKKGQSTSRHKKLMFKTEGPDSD

Consider `O=S(=O)(O)C(F)(F)C(F)(F)C(F)(F)C(F)(F)C(F)(F)C(F)(F)C(F)(F)C(F)(F)F`, for which the half-maximal activity concentration (AC50) – broadly, the concentration at which the activity in the assay is half-maximal – was 151 µM (active) and 157 µM (active) in [1]; 46.1 µM (active) in test [2]; 61.4 µM (active) in test [4]; 64.6 µM (active) and 48.8 µM (active) and 59.3 µM (active) in test [6]; 82.4 µM (active) and 82.8 µM (active) in test [9]; 426 nM (active) and 4.73 µM (active) and 20.8 µM (active) in test [10]. Also, the half-maximal activity concentration (AC50) in test [11] is 19.8 µM (active) and 7.26 µM (active) and 41.3 µM (active); in test [12], 25 µM (active) and 42.3 µM (active) and 42.2 µM (active); in test [13], 37 µM (active); in [14], 25.1 µM (active) and 33.2 µM (active); in [15] it was 26.5 µM (active) and 43.5 µM (active); in test [16] it was 47.5 µM (active). The results for the half-maximal activity concentration (AC50) in test [17] and in test [18] were 33.8 µM (active) and 12.2 µM (active), respectively. The compound was called inactive in test [1], in test [2], in test [3], in test [4], in [5] and in [7]. The result in test [8], in [9], in test [10], in test [11], in test [12] and in test [13] was inactive. Also, the compound was called inactive in test [14], in [15], in test [16], in test [17] and in test [18].
For the compound `CC1(C)C(C=C(Cl)Cl)C1C(=O)OC(C#N)c1ccc(F)c(Oc2ccccc2)c1` (stereo not given), the outcome in test [1], in [2], in [3], in test [4], in test [6] and in [7] was inactive. The call in test [8], in test [9], in test [10], in test [11], in test [12] and in test [13] was inactive. The result in test [14], in [15] and in [18] was inactive.
With `CCOCN(C(=O)CCl)c1c(C)cccc1CC`, the call in test [1], in test [3], in [5], in test [6], in test [7] and in test [9] was inactive. Besides, the outcome in test [10], in test [14], in test [15], in [16], in [17] and in test [18] was inactive. The concentration at half-maximal activity (AC50) in [12] was 39 µM (active).
As to `CCS(=O)(=O)c1cccnc1S(=O)(=O)NC(=O)Nc1nc(OC)cc(OC)n1`, the call in test [1] was inactive.
Consider `OCCOc1ccccc1`, for which the compound was called inactive in test [2], in [3], in [4], in test [5], in test [6] and in [7]. Moreover, the outcome in test [8], in test [9], in test [10], in test [11], in test [12] and in [14] was inactive. Besides, the compound was called inactive in test [15], in test [17] and in test [18].

The record behind these values is PubChem BioAssay (EPA / NIEHS).
